According to PubChem BioAssay (EPA / NIEHS):
Records with an inconclusive call do not appear. Active and inactive are the calls of the source. How the source made its calls, unless noted: active means hit-call score of the fitted dose curve at least 0.9, where 1 is the maximum; inconclusive means response in the unintended direction; inactive means score below 0.9.

Experiments:
[1] = target: Cellular tumor antigen p53 (Homo sapiens) (UniProt P04637); test: TOX21_p53_BLA_p2_ratio: Tox21 HCT-116 p53 Agonism Beta-lactamase Assay, Ratio, Phase 2 (AID 2283592)
Sequence of Cellular tumor antigen p53 (Homo sapiens) (P04637 whole entry, looked up): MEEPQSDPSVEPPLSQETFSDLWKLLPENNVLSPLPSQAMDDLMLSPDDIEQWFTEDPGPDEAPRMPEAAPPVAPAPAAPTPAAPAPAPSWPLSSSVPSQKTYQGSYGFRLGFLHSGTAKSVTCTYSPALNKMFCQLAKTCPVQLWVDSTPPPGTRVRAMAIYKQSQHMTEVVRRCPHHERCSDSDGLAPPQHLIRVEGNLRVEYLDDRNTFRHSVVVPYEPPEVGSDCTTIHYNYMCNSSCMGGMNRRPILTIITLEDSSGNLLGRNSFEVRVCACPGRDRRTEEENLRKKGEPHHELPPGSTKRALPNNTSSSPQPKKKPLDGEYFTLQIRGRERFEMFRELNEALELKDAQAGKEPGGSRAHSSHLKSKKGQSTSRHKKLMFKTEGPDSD
Procedure, shortened: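 In this cell-based reporter format, HCT116 cells were dosed with chemicals delivered from DMSO by 217-fold dilution and incubated 16 h at 37C. Emission at 460 and 530 nm after 2 h CCF4-AM loading provided the ratio, fitted upward versus DMSO.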

[2] = TOX21_p53_BLA_p3_viability: Viability Assessment in the Tox21 HCT-116 p53 Agonism Beta-lactamase Assay, Phase 3 (AID 2283593);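 further: cells exposed to compound for 16 h before reading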
Procedure, shortened: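 HCT-116 cells (4000/well) rested 5 h at 37C, then got DMSO compounds by pin tool (217-fold dilution) for 16 h at 37C, 5% CO2. After the bla read, CellTiter-Glo was added and luminescence read at 30 min, room temperature.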

[3] = target: Cellular tumor antigen p53 (Homo sapiens) (UniProt P04637); test: TOX21_p53_BLA_p5_ratio: Tox21 HCT-116 p53 Agonism Beta-lactamase Assay, Ratio, Phase 5 (AID 2283599)
Procedure, shortened: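 HCT-116 cells carrying a p53-inducible beta-lactamase reporter were seeded at 4000 cells/well and dosed after 5 h with compound in DMSO (217-fold dilution). After 16 h at 37C, CCF4-AM substrate was added for 2 h, and the 460/530 nm emission ratio was scored as gain-of-signal versus DMSO.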

[4] = TOX21_p53_BLA_p5_viability: Viability Assessment in the Tox21 HCT-116 p53 Agonism Beta-lactamase Assay, Phase 5 (AID 2283600)
Procedure, shortened: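 Compounds, pinned from DMSO at 217-fold dilution, were left on the cells for 16 h. The viability endpoint was ATP content measured by CellTiter-Glo luminescence, where falling signal reflects cytotoxicity.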

[5] = target: Cellular tumor antigen p53 (Homo sapiens) (UniProt P04637); test: TOX21_p53_BLA_p4_ratio: Tox21 HCT-116 p53 Agonism Beta-lactamase Assay, Ratio, Phase 4 (AID 2283601)
Procedure, shortened: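 HCT116 cells carrying an inducible beta-lactamase reporter were plated at 4000 cells/well, rested 5 h, then exposed to compounds in DMSO (217-fold dilution) for 16 h at 37C. CCF4-AM substrate was loaded 2 h at room temperature; 460/530 nm emission ratio scored gain-of-signal versus DMSO.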

[6] = TOX21_p53_BLA_p4_viability: Viability Assessment in the Tox21 HCT-116 p53 Agonism Beta-lactamase Assay, Phase 4 (AID 2283597);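 further: hits lower the luminescence signal meaning cytotoxicity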
Procedure, shortened: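 We seeded HCT116 p53 reporter cells at 4000/well and waited 5 h. We then added compounds in DMSO at a 217-fold dilution and incubated for 16 h. Viability was read as CellTiter-Glo luminescence after 30 min at RT.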

[7] = CCTE_Harrill_HTTr_Viability_MCF7: CCTE's 6-hour Cell Viability Assessment for the High-Throughput Transcriptomics (HTTr) Platform, in MCF-7 cells cultured in DMEM + 10% fetal bovine serum, Harrill Lab (AID 2284010; active means hit-call score of the fitted dose curve at least 0.9, where 1 is the maximum; inactive means score below 0.9)
Procedure, shortened: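 MCF-7 cells in DMEM + 10% FBS, 384-well, exposed 6 h to an eight-point dilution series. Membrane integrity scored by high-content imaging of propidium iodide exclusion; bidirectional fit versus DMSO.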

[8] = CCTE_Harrill_HTTr_Apoptosis_MCF7: CCTE's 6-hour Apoptosis Assessment for the High-Throughput Transcriptomics (HTTr) Platform, in MCF-7 cells cultured in DMEM + 10% fetal bovine serum, Harrill Lab (AID 2284011; active means hit-call score of the fitted dose curve at least 0.9, where 1 is the maximum; inactive means score below 0.9)
Procedure, shortened: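 Read-out: CellEvent Caspase 3/7 Green signal by high content imaging, gain-of-signal indicating apoptosis. MCF-7 cells, DMEM + 10% FBS, eight-point dilution series, 6 h exposure. Curves fitted bidirectionally relative to DMSO negative control.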

[9] = ACEA_ER_AUC_viability: ACEA Biosciences xCELLigence Real-Time Cell Analysis on Estrogen Receptor Agonism for Viability (AID 2283782);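 further: continuous compound exposure with impedance area under curve over 80 h; hit means loss of impedance signal meaning reduced cell growth or viability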
Procedure, shortened: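 T-47D human breast cells in phenol red-free RPMI1640 with 10% charcoal-stripped FBS were dosed with an 8-point 1:4 dilution series from 100 uM top final concentration, in duplicate. Impedance-based growth was followed for 80 h; AUC analysed versus DMSO.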

[10] = CCTE_Harrill_HTTr_CellCount_MCF7: CCTE's Cell Proliferation Assessment for the High-Throughput Transcriptomics (HTTr) Platform, Harrill Lab (AID 2284012);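 further: cells exposed to compound for six hours; intended direction is loss of nuclei count meaning fewer cells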
Procedure, shortened: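 MCF7 cells exposed 6 hours to an eight-point dilution series; Hoechst-stained nuclei counted by high-content imaging. Bidirectional curve fitting against DMSO baseline.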

CC(C)c1ccccc1C(C)C
outcome [1]: inactive
outcome [2]: inactive
AC50 [3]: 67 µM (active)
outcome [4]: inactive
outcome [5]: inactive

CC(C)(C)c1nnc(NS(=O)(=O)c2ccccc2)s1
outcome [1]: inactive
outcome [2]: inactive
outcome [3]: inactive
outcome [4]: inactive

CS(=O)(=O)CCNCc1ccc(-c2ccc3ncnc(Nc4ccc(OCc5cccc(F)c5)c(Cl)c4)c3c2)o1
outcome [1]: inactive
outcome [2]: inactive
outcome [3]: inactive
outcome [5]: inactive

CN1CCN(c2cc3c(cc2F)c(=O)c(C(=O)O)cn3-c2ccc(F)cc2)CC1
outcome [1]: inactive
outcome [2]: inactive
outcome [3]: inactive
outcome [4]: inactive
outcome [5]: inactive

CC1(C)S[C@@H]2[C@H](NC(=O)[C@@H](NC(=O)N3CCNC3=O)c3ccccc3)C(=O)N2[C@H]1C(=O)O
outcome [1]: inactive
outcome [2]: inactive
outcome [3]: inactive
outcome [4]: inactive
outcome [5]: inactive

Cc1cc(N)c(S(=O)(=O)O)cc1Cl
outcome [1]: inactive
outcome [2]: inactive
outcome [3]: inactive

CC(N)CN (centres undefined)
outcome [1]: inactive
outcome [2]: inactive
outcome [3]: inactive
outcome [5]: inactive

CN(C)CCC(O)(c1ccccc1)c1ccccc1Cl (centres undefined)
outcome [1]: inactive
outcome [2]: inactive
outcome [3]: inactive
outcome [4]: inactive

COC(=O)CC[C@H](N)C(=O)O
outcome [1]: inactive
outcome [2]: inactive
outcome [3]: inactive

CC(C)(C)NSc1nc2ccccc2s1
outcome [1]: inactive
outcome [2]: inactive
outcome [6]: inactive
outcome [4]: inactive
outcome [5]: inactive

N[C@@H](C(=O)N[C@@H]1C(=O)N2C(C(=O)O)=C(Cl)CC[C@H]12)c1ccccc1
outcome [1]: inactive
outcome [2]: inactive
outcome [4]: inactive

CCN(CC)CC(=O)Nc1c(C)cccc1C
outcome [1]: inactive
outcome [2]: inactive
outcome [3]: inactive
outcome [5]: inactive

FC(F)(F)c1ccccc1-n1ccnc1
outcome [1]: inactive
outcome [2]: inactive
outcome [3]: inactive
outcome [4]: inactive

CN[C@@H]1CCc2[nH]c3ccc(C(N)=O)cc3c2C1
outcome [1]: inactive
outcome [2]: inactive
outcome [3]: inactive
outcome [5]: inactive

CCCCCCCC/C=C\CCCCCCCC(=O)OCCCC
outcome [1]: inactive
outcome [2]: inactive
outcome [4]: inactive

CC(C)C(=O)OCC(C)(C)C(O)C(C)C (centres undefined)
outcome [1]: inactive
outcome [2]: inactive
outcome [3]: inactive
outcome [4]: inactive
outcome [5]: inactive

CC(=O)Nc1ccc(OCC(O)CNC(C)C)cc1 (centres undefined)
outcome [1]: inactive
outcome [2]: inactive
outcome [3]: inactive
outcome [4]: inactive
outcome [5]: inactive

CCC(O)c1ccccc1 (centres undefined)
outcome [1]: inactive
outcome [2]: inactive
outcome [4]: inactive
outcome [5]: inactive

COc1cc(C(=O)N2CCCCCCC2)cc(OC)c1OC
outcome [1]: inactive
outcome [2]: inactive
outcome [6]: inactive
outcome [4]: inactive
outcome [5]: inactive

CCN(CCO)CCCC(C)Nc1ccnc2cc(Cl)ccc12 (centres undefined)
outcome [1]: inactive
outcome [2]: inactive
outcome [3]: inactive
outcome [4]: inactive
outcome [5]: inactive

Oc1ccc(C(O)CNCCCCCCNCC(O)c2ccc(O)c(O)c2)cc1O (centres undefined)
outcome [1]: inactive
outcome [2]: inactive
outcome [3]: inactive
outcome [4]: inactive

CCN1CCCC1CNC(=O)c1cc(S(N)(=O)=O)ccc1OC (centres undefined)
outcome [1]: inactive
outcome [2]: inactive
outcome [3]: inactive
outcome [4]: inactive
outcome [5]: inactive
outcome [7]: inactive
outcome [8]: inactive

OC[C@H]1O[C@@H](OCCc2ccc(O)cc2)[C@H](O)[C@@H](O)[C@@H]1O
outcome [1]: inactive
outcome [2]: inactive
outcome [4]: inactive

CC1(C)O[C@@H]2C[C@H]3[C@@H]4CCC5=CC(=O)CC[C@]5(C)[C@@]4(F)[C@@H](O)C[C@]3(C)[C@]2(C(=O)CCl)O1
outcome [1]: inactive
outcome [2]: inactive
outcome [6]: inactive
outcome [4]: inactive
outcome [5]: inactive

O=C1c2ccccc2C(=O)N1CO
outcome [1]: inactive
outcome [2]: inactive
outcome [3]: inactive
outcome [4]: inactive
outcome [5]: inactive

Nc1cc(C(=O)O)c(O)c(S(=O)(=O)O)c1
outcome [1]: inactive
outcome [2]: inactive
outcome [3]: inactive
outcome [4]: inactive

Nc1cccc2c(=O)[nH][nH]c(=O)c12
outcome [1]: inactive
outcome [2]: inactive
outcome [3]: inactive
outcome [4]: inactive
outcome [5]: inactive

CC(COc1ccccc1)NC(C)C(O)c1ccc(O)cc1 (centres undefined)
outcome [1]: inactive

Cc1cccc(C)c1NC(=O)NC1=CCCN1C
outcome [1]: inactive
outcome [2]: inactive
outcome [6]: inactive
outcome [5]: inactive

Cc1cccc(O)c1N
outcome [1]: inactive
outcome [2]: inactive
outcome [3]: inactive
outcome [5]: inactive

CCN1C(=O)c2ccccc2C1Nc1ccc(OCCN2CCCCC2)cc1 (centres undefined)
outcome [1]: inactive
outcome [2]: inactive
outcome [3]: inactive
outcome [5]: inactive

O=C(c1ccc(Cl)cc1)c1ccc(Cl)cc1
outcome [1]: inactive
outcome [2]: inactive
outcome [6]: inactive
outcome [4]: inactive
outcome [5]: inactive
outcome [9]: inactive
outcome [7]: inactive
outcome [8]: inactive
outcome [10]: inactive

NC(CO)C(=O)NNCc1ccc(O)c(O)c1O (centres undefined)
outcome [1]: inactive
outcome [2]: inactive
outcome [3]: inactive
outcome [4]: inactive
outcome [5]: inactive

O=C(Oc1ccccc1C(=O)O)c1ccccc1O
outcome [1]: inactive
outcome [2]: inactive
outcome [6]: inactive
outcome [4]: inactive
outcome [5]: inactive

COCc1ccc(COC)cc1
outcome [1]: inactive
outcome [2]: inactive
outcome [6]: inactive

Cc1scc2c1N(C(=O)CN1CCN(C)CC1)c1ccccc1NC2=O
outcome [1]: inactive
outcome [2]: inactive
outcome [3]: inactive

CCC(C=O)CC
outcome [1]: inactive
outcome [2]: inactive
outcome [3]: inactive
outcome [5]: inactive
